The panel holds about 83,000 compounds, 20% with a hit somewhere; the sample as a whole holds those more often.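 In brief: 96-well plates, 48 h treatment, single concentration, percent growth endpoint.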 The source made the active and inactive calls. Rule for the calls: active = growth percent below 10; inactive = the rest.
Key:
Experiment in all cases: NCI-60 one-dose screen, 48 h (100 = growth as untreated, 0 = no growth, -100 = all killed)
Conditions in all cases: 10 µM unless noted
NCI-H23 lung = tested on: NCI-H23 lung
NCI-H226 lung = tested on: NCI-H226 lung
NCI-H322M lung = tested on: NCI-H322M lung
HOP-62 NSCLC = tested on: HOP-62 NSCLC
NCI-H460 lung = tested on: NCI-H460 lung
HOP-92 NSCLC = tested on: HOP-92 NSCLC
NCI-H522 lung = tested on: NCI-H522 lung
A549/ATCC NSCLC = tested on: A549/ATCC NSCLC
786-0 renal = tested on: 786-0 renal
COLO 205 colon = tested on: COLO 205 colon

Measured: growth

CN1[C@@H]2CC[C@H]1/C(=C\c1ccccc1)C1=C2[C@@H](c2ccccc2)C(C#N)=C(N)O1
inactive: NCI-H23 lung 78.6% | NCI-H226 lung 67.2% | NCI-H322M lung 94.8% | HOP-62 NSCLC 90.6% | NCI-H460 lung 92.7% | HOP-92 NSCLC 78.7% | NCI-H522 lung 74% | A549/ATCC NSCLC 48.3% | 786-0 renal 73.4% | COLO 205 colon 80.4%

CCc1nc2cc(F)c(/C=C/C(=O)NO)cc2c(=O)n1CCc1ccccc1
active: HOP-62 NSCLC 5.35% | NCI-H460 lung 7.49% | NCI-H522 lung -7.46% | 786-0 renal -5.29% | COLO 205 colon -23.3%
inactive: NCI-H23 lung 25.9% | NCI-H226 lung 32.7% | NCI-H322M lung 23.1% | HOP-92 NSCLC 15.5% | A549/ATCC NSCLC 14.9%

CCc1nc2cc(/C=C/C(=O)NO)ccc2c(=O)n1CCc1ccc(F)cc1
active: NCI-H23 lung 1.11% | HOP-62 NSCLC -11.8% | NCI-H460 lung 4.24% | HOP-92 NSCLC -4.03% | NCI-H522 lung 3.72% | A549/ATCC NSCLC 7.13% | 786-0 renal -23% | COLO 205 colon -35.7%
inactive: NCI-H226 lung 20.3% | NCI-H322M lung 18.6%

C[C@H]1Oc2cc(cnc2N)-c2c(nn(C)c2C#N)CN(C)C(=O)c2ccc(F)cc21
inactive: NCI-H23 lung 84% | NCI-H226 lung 92.2% | NCI-H322M lung 104% | HOP-62 NSCLC 50% | NCI-H460 lung 96.7% | HOP-92 NSCLC 48.4% | NCI-H522 lung 66.5% | A549/ATCC NSCLC 66.1% | 786-0 renal 77.9% | COLO 205 colon 36.3%

CS(=O)(=O)N1CCN(Cc2cc3nc(-c4cccc5[nH]ncc45)nc(N4CCOCC4)c3s2)CC1
inactive: NCI-H23 lung 37.7% | NCI-H226 lung 39.3% | HOP-62 NSCLC 30.9% | NCI-H460 lung 23.2% | NCI-H522 lung 20.8%
active: NCI-H322M lung -6.73% | HOP-92 NSCLC -17.1% | A549/ATCC NSCLC 8.23% | 786-0 renal -7.35% | COLO 205 colon 1.08%

O=C(COc1cccc(/C=C2\Cc3ccc(Cl)cc3C2=O)c1)Nc1nccs1
inactive: NCI-H23 lung 78.5% | NCI-H226 lung 86.1% | NCI-H322M lung 96.9% | HOP-62 NSCLC 96.5% | NCI-H460 lung 89.2% | HOP-92 NSCLC 77.2% | A549/ATCC NSCLC 88.7% | 786-0 renal 98.5% | COLO 205 colon 113%
active: NCI-H522 lung 2.66%

CC[C@H](Nc1ncnc2nc[nH]c12)c1nc2cccc(F)c2c(=O)n1-c1ccccc1
inactive: NCI-H23 lung 93% | NCI-H226 lung 93.3% | NCI-H322M lung 42.9% | HOP-62 NSCLC 75.6% | NCI-H460 lung 79.9% | HOP-92 NSCLC 49.2% | NCI-H522 lung 22.4% | A549/ATCC NSCLC 43.2% | 786-0 renal 37.5% | COLO 205 colon 96.1%

COc1ccc(C(=O)c2cc(OC)c(OC)c(OC)c2)cc1/C=C/C(=O)c1ccc(F)cc1
inactive: NCI-H23 lung 79.7% | NCI-H226 lung 90.4% | NCI-H322M lung 85.5% | HOP-62 NSCLC 95.5% | NCI-H460 lung 92.9% | HOP-92 NSCLC 69.2% | NCI-H522 lung 18.5% | A549/ATCC NSCLC 90.7% | 786-0 renal 77.4% | COLO 205 colon 79.3%

CCN1CCN(c2nc(C)cc(N(CCCNc3ccnc4cc(Cl)ccc34)Cc3ccc4c(c3)OCO4)n2)CC1
active: NCI-H322M lung -11.1% | HOP-62 NSCLC -42.1% | NCI-H460 lung -6.13% | HOP-92 NSCLC -33.9% | NCI-H522 lung -43.1% | A549/ATCC NSCLC 5.33% | 786-0 renal -85.8% | COLO 205 colon -78.6%
inactive: NCI-H23 lung 46% | NCI-H226 lung 61%

O=C(O)c1ccc2c(c1)nc(Nc1cccc(Cl)c1)c1ccncc12
active: NCI-H23 lung 2.72% | NCI-H226 lung 3.78% | NCI-H322M lung -25.5% | HOP-62 NSCLC -1.83% | HOP-92 NSCLC -20.3% | NCI-H522 lung -35.7% | COLO 205 colon -16.8%
inactive: NCI-H460 lung 14.7% | A549/ATCC NSCLC 27.8% | 786-0 renal 17.5%

COCC(=O)NC/C=C/c1ccc2ncnc(Nc3ccc(Oc4ccc(C)nc4)c(C)c3)c2c1
active: COLO 205 colon 9.48%
inactive: NCI-H23 lung 39.3% | NCI-H226 lung 53.5% | NCI-H322M lung 10.8% | HOP-62 NSCLC 58.8% | NCI-H460 lung 50.7% | HOP-92 NSCLC 23.8% | NCI-H522 lung 14.8% | A549/ATCC NSCLC 46% | 786-0 renal 55%

COc1ccc2c(CCCC(c3ccccc3)c3ccccc3)c3[n+](cc2c1OC)CCc1cc2c(cc1-3)OCO2
active: NCI-H23 lung -30.1% | NCI-H226 lung 2.75% | HOP-62 NSCLC -9.19% | NCI-H460 lung -53% | HOP-92 NSCLC -40.6% | NCI-H522 lung -21% | 786-0 renal -18.7% | COLO 205 colon -67.8%
inactive: NCI-H322M lung 16.2% | A549/ATCC NSCLC 10.2%

O=C(Nc1ccc(-c2ccnc(Nc3ccc(N4CCOCC4)cc3)n2)cc1)[C@@H]1CCCN1
inactive: NCI-H23 lung 65.6% | NCI-H226 lung 48.6% | NCI-H322M lung 67.6% | HOP-62 NSCLC 33.6% | NCI-H460 lung 50.7% | HOP-92 NSCLC 50.2% | NCI-H522 lung 48.3% | A549/ATCC NSCLC 45% | 786-0 renal 40.3% | COLO 205 colon 44.6%
